Bioassay records: PubChem BioAssay, National Center for Advancing Translational Sciences (NCATS)
Rows were chosen to be rich in hits. Some 3.3% of all compounds tested hit in one or more screens of this group.
LDHA inh – LDHA (human) enzyme inhibition. P00338. purified LDHA, NADH/diaphorase-resazurin fluorescence; stronger effect = lower value. activity change, % (values are at about 110 or 230 µM). 480,000 tested, 0.15% active; in the data active = activity change below about -30%; inconclusive = mostly about -25% to -30%;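 also: plate controls were DMSO wells for no effect and wells without enzyme for full effect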
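Enzyme activity of human lactate dehydrogenase 5 (2 nM; 0.06 mM NADH, 0.2 mM pyruvate, 5 min, RT) is measured via a resazurin/diaphorase fluorescence readout of residual NADH.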
DRD3 agonist – agonists of human D3 dopamine receptor. P35462. D3R DiscoveRx beta-arrestin cells, luminescence, 90 min. max activation, %. 410,000 tested, 0.58% active; in the data active = max activation above about 30%; also: 0% is about no effect
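Agonist-mode cell screen: cells plated at 1500/well and incubated overnight at 37 °C, then exposed to library compounds for 90 min at 37 °C. Detection reagent was added for 30–60 min at room temperature, and luminescence was read.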
PI4K2A inh – blocks human PI4K2A kinase activity | Q9BTU6 | purified PI4K2A, ADP-Glo luminescence, 1 h; stronger effect = lower value | activity change, negative = inhibition, % at 76.9 µM | 420,000 tested, 0.13% active | AID 1346378; in the data active = activity change below about -50%; inconclusive = mostly about -30% to -49%;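 also: -100% = wells without enzyme as full effect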
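Compounds are screened against recombinant PI4K2A using PI as substrate and ATP, the latter dispensed at 300 microM. Reactions run one hour at ambient temperature before ADP-Glo detection; full inhibition defined by wells lacking enzyme.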
PI5P4Ka inh – inhibitors of human PI5P4K alpha. AID 652105. max response, %. 330,000 tested, 1.2% active. PI5P4Kalpha enzyme, ADP-Glo luminescence, 60 min; stronger effect = lower value. P48426; active = max response of -50% or lower; inconclusive = between -30% and -50%; inactive = -30% or higher; also: value at the top dose of about 77 µM; % is scaled to controls: 0 for no effect and ±100 for the full control effect
Target sequence (P48426 whole entry, looked up): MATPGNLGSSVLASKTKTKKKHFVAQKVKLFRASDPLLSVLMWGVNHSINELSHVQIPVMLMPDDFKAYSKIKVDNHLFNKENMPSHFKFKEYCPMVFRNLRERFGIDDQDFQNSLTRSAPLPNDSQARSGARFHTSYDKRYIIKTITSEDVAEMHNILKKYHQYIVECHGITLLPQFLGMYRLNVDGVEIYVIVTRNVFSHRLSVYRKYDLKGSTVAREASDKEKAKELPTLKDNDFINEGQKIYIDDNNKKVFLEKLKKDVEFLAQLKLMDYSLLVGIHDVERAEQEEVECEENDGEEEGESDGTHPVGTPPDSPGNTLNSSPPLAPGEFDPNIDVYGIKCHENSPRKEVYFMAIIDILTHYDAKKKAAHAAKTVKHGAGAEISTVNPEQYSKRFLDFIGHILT
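Reactions run in 0.038 M HEPES pH 7.4, 0.28 mM EGTA, 0.1% CHAPS and 5% DMSO, with PI5P4Kalpha, substrate, compound and 5 microM ATP final, one hour at room temperature. Readout is ADP-Glo luminescence.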
D3 antag – D3 dopamine receptor (human) antagonism | 360,000 tested, 2.5% active | max response, negative = inhibition, % | P35462 | D3R cells, DiscoveRx beta-arrestin luminescence, antagonist mode; stronger effect = lower value; in the data active = max response below about -50%; inconclusive = no clear call, values can overlap the other calls; also: % is scaled to controls: 0 for no effect and ±100 for the full control effect
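Cells plated overnight at 1500 cells/well, then exposed to library compounds with dopamine controls for 90 minutes at 37 degrees C. DiscoveRx reagent added for 30–60 minutes at room temperature; luminescence read, quantitative HTS format.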
* hit, by the source's call; ? = inconclusive; . = no result shown; ! = not active in a repeat.

SMILES	LDHA inh	DRD3 agonist	PI4K2A inh	PI5P4Ka inh	D3 antag
CCC(C)NC(=O)CN1C(=O)C(CC)Sc2ccccc21 (stereo not given)	-9	1	5	-1	-1
Cn1nccc1C(=O)Nc1sc2c(c1C#N)CCCC2	-1	1	-10	-17	-17
CCSc1nc2c(c(=O)[nH]1)C(c1ccc(C)cc1)C1=C(CCCC1=O)N2 (stereo not given)	-6	3	1	-1	4
O=C(/C=C/c1ccccc1)Nc1ccc(CN2CCOCC2)cc1	-1	2	1	-2	-7
Cc1cccc(-c2cc(C(=O)O)c3c(-c4ccc(F)cc4)[nH]nc3n2)c1	1	-10	-1	.	.
COc1ccc2nc(-n3c(O)c(C4=c5ccccc5=NC4=O)[nH]c3=S)sc2c1	-19	-29	-12	-67*	-15
COc1cccc(-c2cc(C(=O)Nc3nc4ccccc4s3)c3ccccc3n2)c1	2	-29	-1	.	-59*
CC1=C(C#N)C(=O)NC(=O)/C1=C/c1ccc(-c2ccc(S(N)(=O)=O)cc2)o1	18	-1	-13	-96*	0
O=C(Nc1ccc(F)cc1)OCc1cn(Cc2ccccc2Cl)nn1	.	.	5	.	.
CN(C)c1ccc(C=c2c3cc(O)ccc3n3c2cc(-c2ccccc2)[n+]3C)cc1	32	-31	?	-54*	?
OC(CC#CCN1CCCCCC1)(c1ccccc1)c1ccccc1	2	.	.	.	.
c1ccc(CCCN2CCN(c3ccccc3)CC2)cc1	-9	1	0	2	-64*
O=C(/C=C/c1ccco1)NC(=S)Nc1cccc(-c2nc3ccccc3o2)c1	-10	-4	?	-64*	-20
Oc1c(CN2CCOCC2)cc(-c2ccccc2)cc1CN1CCOCC1	0	-5	2	-1	-83*
Cc1cccc(C(=O)Oc2csc(=S)n2C(=O)c2cccc(C)c2)c1	-33*	3	-1	.	18
CC(=O)c1sc(N/N=C/c2cccc(O)c2)nc1C	-10	-7	4	?	-18
O=[N+]([O-])c1c(NCCCO)cc(Sc2nc3ccccc3s2)c2nonc12	36	-67	?	.	-90*
CCN(CCCn1c(=S)[nH]c2ncccc2c1=O)c1ccccc1	-6	-9	-1	.	8
CCCc1c(CC)c(=N)c2ccccc2n1C	-45*	-4	-11	.	4
CCCCNC(=O)c1ccc(Cl)cc1	-6	.	.	.	.
Cc1cccc(-c2nnc(-c3cccc(NC(=O)Cc4cccs4)c3)o2)c1	-3	31*	3	.	34
CN=c1scc(-c2ccc([N+](=O)[O-])cc2)n1/N=C/c1ccco1	1	6	-11	?	9
COCCNC(=O)C1(C)CCCN(C(=O)c2cnc3ccccc3n2)C1 (stereo not given)	-2	6	-3	5	-5
O=C1C2CCCCN2C(=O)N1CCCCN1CCN(c2cccc(Br)c2)CC1 (stereo not given)	0	-4	2	-2	-80*
Cc1nc(-n2[nH]c3c(c2=O)CCCC3)[nH]c(=O)c1Cc1ccccc1	14	-14	0	.	-61*
SMILES	LDHA inh	DRD3 agonist	PI4K2A inh	PI5P4Ka inh	D3 antag
CCOc1ccc(-c2nc(NC(=O)c3cc(OC)cc(OC)c3)sc2C)cc1	1	.	.	.	.
O=C(N/N=C/c1ccccc1F)NC12CC3CC(CC(C3)C1)C2	-1	-9	3	9	-5
CCn1cnc2sc(-c3ccccc3)cc2c1=O	0	2	-21	0	1
O=C(CCN1CCN(c2ccc(F)cc2)CC1)Nc1ccc(F)cc1	1	-21	7	-18	-82*
CN(CC(=O)NC1(C)CCS(=O)(=O)C1)Cc1ccc(Cl)cc1 (stereo not given)	2	.	.	.	.
CC(C)CNc1oc(-c2ccccc2F)nc1C#N	-36*	.	.	.	.
Cc1cc(N)c2cc(NC(=O)/C=C/c3ccccc3Cl)ccc2n1	-5	-15	9	?	-83*
Cc1ccc2nc(N3CCN(C)CC3)c(C#N)cc2c1	-1	-15	0	11	?
O=C(CNC(=O)C1CCCC1)OC(C(=O)Nc1cc(C(F)(F)F)ccc1Cl)c1ccccc1 (stereo not given)	-1	.	.	.	.
CCOC(=O)c1sc(N2C(=O)C(O)=C(C(=O)c3ccc(C)o3)C2c2cccc([N+](=O)[O-])c2)nc1C (stereo not given)	2	8	-1	-51*	8
O=C(NNS(=O)(=O)c1ccc(Cl)cc1)c1cccs1	4	8	-1	1	-61*
CCCCC(CC)C(=O)Nc1ccc(F)cc1F (stereo not given)	-14	.	.	.	.
CCOc1nc2ccccc2nc1N1CCC(C(=O)NCc2ccc(Cl)cc2)CC1	-5	.	.	.	.
COc1ccc(OCC(=O)N/N=C2\CCCCc3ccccc32)cc1	2	4	-4	-63*	3
Nc1cccc(OCC(F)(F)F)c1	-24	.	.	.	.
Cc1c(C(=O)NCc2cccc(C(F)(F)F)c2)sc(=O)n1Cc1cccc(F)c1	1	-9	7	15	-52*
CC12CCC(=O)N1C(C(=O)Nc1nccs1)CS2 (stereo not given)	-8	79*	-1	-3	8
CCN(CC)CCOC(=O)c1ccc(N/C=C(/C#N)c2nc(-c3ccc(OC)cc3)cs2)cc1	-8	-8	-1	-69*	-17
CC(C)(C)OC(=O)CNC(=O)c1[nH]cnc1C(=O)NC1CCN(C(=O)OC(C)(C)C)CC1	0	1	2	-6	29
CCOc1cccc(OCCCCN2CCCCC2)c1	?	-13	8	-2	-66*
O=c1c2cc(NC(=S)NCCCN3CCC(Cc4ccccc4)CC3)ccc2nc2n1CCCCC2	-1	-17	15	-3	-94*
CCOC(=O)CC[C@H]1CC[C@]2(CCCN(C(=O)C3CCCC3)C2)O1	.	.	0	.	.
CC(C)NC(=O)c1ccc2c(=O)n(CCc3ccccc3)c(SCC#N)nc2c1	-5	.	.	.	.
CCCCNC(=O)N1CCc2ccccc2C1	-13	-9	-8	-7	-11
CCCCNC(=O)NCCN(C)C	3	.	.	.	.
SMILES	LDHA inh	DRD3 agonist	PI4K2A inh	PI5P4Ka inh	D3 antag
CCSc1nnc2n(-c3cccc(C)c3)c(=O)c3c4c(sc3n12)CCCC4	-3	37*	4	.	.
CC1(C)Cc2c(C#N)c(N3CCN(C(=O)c4ccccc4Cl)CC3)nc(-c3ccco3)c2CS1	-1	2	-53*	-85*	4
COc1ccc2oc(=O)cc(-c3cc4cccc(OC)c4o3)c2c1	-33*!	1	-1	2	5
O=C(NN1CCN(C(c2ccccc2)c2ccccc2)CC1)c1ccc(F)cc1Cl	-2	.	.	.	.
COc1ccc(C)cc1NC(=O)CCN1CCN(C/C=C/c2ccccc2)CC1	-6	-15	-5	4	-52*
CC1CCN(CC(O)CN2c3ccccc3Sc3ccccc32)CC1 (stereo not given)	-14	1	-2	-2	-103*
Cc1ccc2cccc(OC(=O)c3ccc4c(c3)OCCO4)c2n1	10	2	-1	8	-50*
COc1ccc(CN2CCN(Cc3c[nH]c4ccccc34)CC2)c(OC)c1	-33*	-5	2	1	-74*
Cc1cccc(/C=C(/C(=O)N2CCCC(C)C2)c2cccs2)c1 (stereo not given)	3	.	.	.	.
